Results on three compounds are retold here after PubChem BioAssay (EPA / NIEHS).

Activity calls are given as the source filed them. How the source made its calls: active means hit-call score of the fitted dose curve at least 0.9, where 1 is the maximum; inactive means score below 0.9.

Test [1] in a line: ATG_CRE_CIS: Attagene CIS-FACTORIAL HepG2 Assay for human cAMP Responsive Element (CRE) binding protein 3 (AID 2282926). The following applies: HepG2 CRE cis-reporter, Attagene multiplexed mRNA; actives raise or lower the signal. An outline of the steps:
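Human liver HepG2, transient MRTU transfection, 24 h compound exposure. Total RNA → oligo(dT) RT → PCR → 6-FAM primer extension → HpaI cut → CE. Activity called both directions vs DMSO.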

The target of test [2] is CCAAT/enhancer-binding protein beta (Homo sapiens) (UniProt P17676). The experiment in a line: ATG_C_EBP_CIS: Attagene CIS-FACTORIAL HepG2 Assay for human CCAAT/Enhancer Binding Protein (C/EBP) beta (AID 2282927). The conditions noted are these: HepG2 Attagene cis-factorial transcription factor reporter; actives raise or lower the signal. The essentials: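 Endogenous C/EBPb-driven reporter transcripts measured in transfected human HepG2 cells at 24 h via RT-PCR and capillary electrophoresis of labelled fragments. Activity fitted in both directions relative to DMSO baseline.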
CCAAT/enhancer-binding protein beta (Homo sapiens), sequence (P17676 whole entry, looked up, the tested form may be a part): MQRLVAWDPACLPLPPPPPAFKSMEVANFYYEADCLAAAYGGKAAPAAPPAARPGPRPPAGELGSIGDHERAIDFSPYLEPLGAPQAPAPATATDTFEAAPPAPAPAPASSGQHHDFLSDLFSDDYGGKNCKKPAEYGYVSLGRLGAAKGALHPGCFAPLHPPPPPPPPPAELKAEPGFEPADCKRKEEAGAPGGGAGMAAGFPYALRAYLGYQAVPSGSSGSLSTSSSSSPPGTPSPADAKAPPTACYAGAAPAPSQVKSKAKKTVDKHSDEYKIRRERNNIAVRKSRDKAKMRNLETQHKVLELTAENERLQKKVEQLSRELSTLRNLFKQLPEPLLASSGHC

Test [3] is described as follows: ATG_DR4_LXR_CIS: Attagene CIS-FACTORIAL HepG2 Assay for human Liver X Receptor (LXR), DR4 submotif (AID 2282929). The following applies: HepG2 Attagene DR4 cis-reporter, mRNA transcription; actives raise or lower the signal. An outline of the steps:
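Measures endogenous transcription factor activity via a DR4-driven reporter transcript in human HepG2 cells. Compounds incubated 24 h; mRNA quantified by RT-PCR and capillary electrophoresis, analysed as gain or loss of signal versus DMSO.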

The nature of test [4]: ATG_AP_2_CIS: Attagene CIS-FACTORIAL HepG2 Assay for human Activator Protein 2 (AP-2) (AID 2282932). The following applies: HepG2 AP-2 cis-reporter, Attagene transcription factor profiling; actives raise or lower the signal. An outline of the steps:
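HepG2, transient MRTU transfection, cis-regulated reporters; 24 h compound exposure; RNA isolated, RT-PCR, 6-FAM labelling, HpaI digest, CE fluorescence. DMSO = negative control/baseline, bidirectional fit.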

Test [5] is described as follows: ATG_BRE_CIS: Attagene CIS-FACTORIAL HepG2 Assay for human Bone Morphogenetic Protein (BMP) Response Element (BRE) (AID 2282933). The conditions noted are these: HepG2 BMP response element reporter, Attagene transcription factor profiling; actives raise or lower the signal. The essentials: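 Read-out: reporter mRNA induction quantified by RT-PCR and capillary electrophoresis after 24 h chemical exposure of transfected HepG2 cells. Endogenous factor activity on the BMP response element; gain or loss fitted against DMSO baseline.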

For test [6], the target named is Transcription factor E2F1 (Homo sapiens) (UniProt Q01094). The test can be described thus: ATG_E2F_CIS: Attagene CIS-FACTORIAL HepG2 Assay for human E2F Transcription Factor 1 (AID 2282935). The conditions noted are these: HepG2 Attagene cis-reporter, E2F reporter RNA transcripts; actives raise or lower the signal. The essentials:
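Cis-element reporter mRNA induction in transiently transfected HepG2, 24 h exposure. Activity fitted in both directions relative to DMSO negative control.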

The nature of test [7]: ATG_EGR_CIS: Attagene CIS-FACTORIAL HepG2 Assay for human Early Growth Response 1 (EGR1) (AID 2282938). The following applies: HepG2 Attagene CIS-FACTORIAL EGR reporter mRNA; actives raise or lower the signal. An outline of the steps: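 Cell-based multiplex transcription assay: HepG2 carrying transfected cis-element reporter units, 24 h chemical treatment. Fluorescence from capillary electrophoresis of RT-PCR products gives mRNA levels; fitting is bidirectional relative to DMSO.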

The nature of test [8]: ATG_M_19_CIS: Attagene CIS-FACTORIAL HepG2 Assay for M19 Transcription Factor (Internal Marker) (AID 2282939). The following applies: HepG2 Attagene CIS-FACTORIAL M19 internal marker reporter; actives raise or lower the signal. An outline of the steps:
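Readout: fluorescent reporter-transcript fragments by capillary electrophoresis after RT-PCR. Human HepG2 liver cells carried transfected MRTU constructs reporting endogenous transcription-factor activity; exposure 24 h. Gain or loss of signal fitted relative to DMSO.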

Test [9] can be described thus: ATG_Ets_CIS: Attagene CIS-FACTORIAL HepG2 Assay for human Erythroblast Transformation Specific (ETS) (AID 2282941). The conditions noted are these: HepG2 ETS cis-reporter transcription, actives raise or lower the signal. The essentials: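 Human HepG2 hepatoma cells were transiently transfected with promoter-driven reporter constructs and treated for 24 hours. Reporter transcripts were quantified by RT-PCR with fluorescent primer extension; bidirectional curve fitting used DMSO as reference.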

Test [10] has as its target Hepatocyte nuclear factor 3-beta (Homo sapiens) (UniProt Q9Y261). The experiment in a line: ATG_FoxA2_CIS: Attagene CIS-FACTORIAL HepG2 Assay for human Forkhead box A2 (FOXA2) (AID 2282942). The following applies: HepG2 cis-reporter transcription factor activity, 24 h; actives raise or lower the signal. An outline of the steps: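 In transiently transfected human HepG2 cells, promoter-driven reporter mRNA levels after 24 h chemical exposure are determined via RT-PCR with capillary electrophoresis. DMSO serves as baseline for bidirectional fitting.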

A short description of test [11]: ATG_FoxO_CIS: Attagene CIS-FACTORIAL HepG2 Assay for human Forkhead box O (FoxO) (AID 2282943). The conditions noted are these: HepG2 Attagene cis-reporter, FoxO element, mRNA; actives raise or lower the signal. The essentials: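 Endogenous transcription factor activity read from multiplexed cis-promoter reporter transcripts in transiently transfected HepG2, 24 h after dosing. Reporter RNA measured via RT-PCR plus capillary electrophoresis of FAM-labeled products; gain or loss relative to DMSO.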

Test [12] can be described thus: ATG_GATA_CIS: Attagene CIS-FACTORIAL HepG2 Assay for human GATA Binding Protein (AID 2282944). The conditions noted are these: HepG2 GATA cis-element reporter, Attagene multiplex mRNA; actives raise or lower the signal. An outline of the steps: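 Read-out: fluorescent reporter mRNA fragments resolved by capillary electrophoresis after RT-PCR. Human liver HepG2 cells carried transiently transfected cis-regulated reporter constructs; chemicals incubated 24 h; gain or loss of signal fitted relative to DMSO.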

Test [13] can be described thus: ATG_GLI_CIS: Attagene CIS-FACTORIAL HepG2 Assay for human Zinc Finger Protein GLI1 (AID 2282945). The following applies: HepG2, Attagene cis-factorial reporter mRNA, GLI element; actives raise or lower the signal. An outline of the steps:
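Bidirectional curve fits relative to DMSO, using reporter mRNA levels from RT-PCR plus capillary electrophoresis. Cells were HepG2 transiently carrying cis-regulated reporter constructs, harvested 24 h after dosing.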

Test [14] is described as follows: ATG_M_06_CIS: Attagene CIS-FACTORIAL HepG2 Assay for M06 Transcription Factor (Internal Marker) (AID 2282950). The conditions noted are these: HepG2 Attagene CIS-FACTORIAL M06 internal marker reporter; actives raise or lower the signal. The essentials:
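Terse: HepG2, transient MRTU transfection (FuGene 6), 24 h dosing; total RNA, oligo(dT) RT, PCR, FAM label, HpaI cut, capillary electrophoresis; bidirectional fit vs DMSO baseline; background-control endpoint.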

A short description of test [15]: ATG_MRE_CIS: Attagene CIS-FACTORIAL HepG2 Assay for human Metal Responsive Element (MRE) (AID 2282954). The conditions noted are these: HepG2 MRE cis-reporter transcription, Attagene multiplex; actives raise or lower the signal. The essentials: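 Transient MRTU transfection of HepG2 (FuGene 6); 24 h dosing; total RNA → oligo(dT) RT, PCR, 6-FAM primer extension, HpaI cut, CE. Bidirectional fit vs DMSO.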

In test [16] the target is Paired box protein Pax-6 (Homo sapiens) (UniProt P26367). The experiment in a line: ATG_Pax6_CIS: Attagene CIS-FACTORIAL HepG2 Assay for human Paired Box 6 (PAX6) (AID 2282956). The following applies: HepG2 CIS-FACTORIAL PAX6 reporter transcription, RNA readout; actives raise or lower the signal. The essentials:
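Multiplexed cis-reporter HepG2 system; 24 h treatment; reporter mRNA read by RT-PCR/CE fluorescence; bidirectional fit vs DMSO.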

Test [17] can be described thus: ATG_PXRE_CIS: Attagene CIS-FACTORIAL HepG2 Assay for human Pregnane X Receptor Element (PXRE) (AID 2282957). The conditions noted are these: HepG2 Attagene CIS-FACTORIAL PXRE reporter, mRNA; actives raise or lower the signal. The essentials: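 Transfect HepG2 with MRTUs (cis promoter elements); dose chemical, incubate 24 h; isolate RNA, RT with oligo(dT), PCR, 6-FAM label, HpaI cut, CE. Gain/loss fit vs DMSO.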

A short description of test [18]: ATG_Sox_CIS: Attagene CIS-FACTORIAL HepG2 Assay for human SRY-box transcription factor (SOX) (AID 2282960). The conditions noted are these: HepG2 Attagene cis-factorial SOX reporter, mRNA; actives raise or lower the signal. An outline of the steps:
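After 24 h of chemical treatment, transfected HepG2 reporter cells are lysed for total RNA. Transcript levels come from RT-PCR with labelled primer extension and capillary electrophoresis, analysed bidirectionally versus DMSO.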

Test [19] has as its target Transcription factor Sp1 (Homo sapiens) (UniProt P08047). The experiment in a line: ATG_Sp1_CIS: Attagene CIS-FACTORIAL HepG2 Assay for human Specificity Protein 1 (Sp1) (AID 2282961). The following applies: HepG2 Sp1 cis-reporter transcription, actives raise or lower the signal. The essentials:
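Sp1-driven reporter mRNA, read as capillary electrophoresis fluorescence after RT-PCR, in transiently transfected HepG2 cells dosed for 24 h; signal change in either direction relative to DMSO.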

Test [20] can be described thus: ATG_SREBP_CIS: Attagene CIS-FACTORIAL HepG2 Assay for human Sterol Regulatory Element Binding (SREBP) (AID 2282962). The following applies: HepG2 Attagene cis-factorial SREBP reporter, mRNA; actives raise or lower the signal. The essentials:
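mRNA induction of transfected cis-promoter reporters in HepG2 cells, 24 h post-dose. Detection: RT-PCR with 6-FAM-labelled products, HpaI digest, capillary electrophoresis. DMSO served as negative control and baseline.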

Transcription factor Sp1 (Homo sapiens), sequence (P08047 whole entry, looked up): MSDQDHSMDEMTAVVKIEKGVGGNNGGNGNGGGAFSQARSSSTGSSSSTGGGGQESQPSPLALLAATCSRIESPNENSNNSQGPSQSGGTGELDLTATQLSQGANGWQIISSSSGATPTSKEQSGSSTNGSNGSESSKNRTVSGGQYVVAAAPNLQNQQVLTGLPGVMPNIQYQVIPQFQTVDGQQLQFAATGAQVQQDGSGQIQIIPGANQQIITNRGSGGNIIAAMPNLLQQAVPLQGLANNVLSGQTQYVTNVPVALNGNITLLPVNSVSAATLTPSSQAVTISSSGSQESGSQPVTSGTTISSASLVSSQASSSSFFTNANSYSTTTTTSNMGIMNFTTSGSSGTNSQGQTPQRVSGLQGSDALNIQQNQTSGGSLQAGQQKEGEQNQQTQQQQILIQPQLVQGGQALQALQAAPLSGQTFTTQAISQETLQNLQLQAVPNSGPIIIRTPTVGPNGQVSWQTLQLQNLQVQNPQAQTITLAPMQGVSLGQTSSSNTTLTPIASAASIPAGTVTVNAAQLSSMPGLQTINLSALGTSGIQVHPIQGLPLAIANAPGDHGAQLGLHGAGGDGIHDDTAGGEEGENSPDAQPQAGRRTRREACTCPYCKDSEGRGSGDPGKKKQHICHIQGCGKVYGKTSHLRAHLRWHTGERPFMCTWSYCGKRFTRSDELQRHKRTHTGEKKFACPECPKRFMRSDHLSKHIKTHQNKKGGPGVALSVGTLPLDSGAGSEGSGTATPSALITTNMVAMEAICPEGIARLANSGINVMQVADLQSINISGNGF
Transcription factor E2F1 (Homo sapiens), sequence (Q01094 whole entry, looked up): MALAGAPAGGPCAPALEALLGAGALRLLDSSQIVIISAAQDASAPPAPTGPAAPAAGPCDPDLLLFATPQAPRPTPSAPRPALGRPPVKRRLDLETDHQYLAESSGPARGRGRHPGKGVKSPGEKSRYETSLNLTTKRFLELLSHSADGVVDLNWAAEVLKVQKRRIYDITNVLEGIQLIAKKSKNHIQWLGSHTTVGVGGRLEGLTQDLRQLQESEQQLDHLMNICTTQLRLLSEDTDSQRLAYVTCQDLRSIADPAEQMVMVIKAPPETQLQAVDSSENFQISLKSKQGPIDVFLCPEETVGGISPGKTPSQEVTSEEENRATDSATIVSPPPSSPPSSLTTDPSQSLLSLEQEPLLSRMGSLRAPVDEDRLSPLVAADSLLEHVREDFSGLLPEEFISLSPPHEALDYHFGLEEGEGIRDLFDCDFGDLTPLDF
Hepatocyte nuclear factor 3-beta (Homo sapiens), sequence (Q9Y261 whole entry, looked up): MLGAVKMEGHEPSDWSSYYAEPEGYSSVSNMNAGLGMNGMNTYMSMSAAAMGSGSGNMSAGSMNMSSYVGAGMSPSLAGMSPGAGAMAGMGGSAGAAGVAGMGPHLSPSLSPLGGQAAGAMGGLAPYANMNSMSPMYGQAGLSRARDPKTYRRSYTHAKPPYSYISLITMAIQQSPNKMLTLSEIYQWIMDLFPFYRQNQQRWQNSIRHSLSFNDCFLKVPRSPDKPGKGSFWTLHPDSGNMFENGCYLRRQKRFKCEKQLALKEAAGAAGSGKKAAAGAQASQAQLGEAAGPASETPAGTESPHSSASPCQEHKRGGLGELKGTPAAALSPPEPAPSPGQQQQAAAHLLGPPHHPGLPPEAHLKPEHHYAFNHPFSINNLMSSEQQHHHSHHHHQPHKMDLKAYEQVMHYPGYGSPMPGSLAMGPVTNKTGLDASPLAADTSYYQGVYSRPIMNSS
Paired box protein Pax-6 (Homo sapiens), sequence (P26367 whole entry, looked up): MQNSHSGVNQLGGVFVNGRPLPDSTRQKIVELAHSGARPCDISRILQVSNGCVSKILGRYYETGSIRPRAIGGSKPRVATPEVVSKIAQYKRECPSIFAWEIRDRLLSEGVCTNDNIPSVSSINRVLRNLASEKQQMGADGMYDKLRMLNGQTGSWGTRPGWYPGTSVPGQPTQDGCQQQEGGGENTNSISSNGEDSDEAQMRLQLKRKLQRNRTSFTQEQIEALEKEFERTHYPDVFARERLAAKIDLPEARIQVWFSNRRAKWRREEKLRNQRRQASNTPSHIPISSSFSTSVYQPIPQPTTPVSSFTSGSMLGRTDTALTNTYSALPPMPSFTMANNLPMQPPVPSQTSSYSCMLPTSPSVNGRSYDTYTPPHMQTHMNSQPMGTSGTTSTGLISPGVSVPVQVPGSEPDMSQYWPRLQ

One may read the AC50 as the midpoint of the concentration-response curve, whichever way the signal moves. Take `O=[N+]([O-])c1cc(C(F)(F)F)c(Cl)c([N+](=O)[O-])c1Cl`: the result in test [1], in test [2], in test [4], in test [5], in [6] and in [8] was inactive. Moreover, the result in [9], in test [10], in test [11], in test [12], in test [13] and in [14] was inactive. Besides, the compound was called inactive in [17] and in [20]. The AC50 was 5.08 µM (active) in [3]; 4.82 µM (active) in test [7]; 5.11 µM (active) in test [15]; 2.77 µM (active) in [16]; 5.81 µM (active) in [18]; 6.68 µM (active) in [19].

In the case of `S=c1[nH]c2ccccc2[nH]1`, the compound was classed as inactive in test [1], in test [2], in test [3], in test [4], in [5] and in [6]. The outcome in test [7], in test [8], in test [9], in test [10], in [11] and in [12] was inactive. Also, the compound was called inactive in test [13], in test [14], in [15], in test [16], in test [17] and in test [18]. The outcome in test [19] and in [20] was inactive.

Consider `C=Cc1cccc(CCl)c1`, for which the result in [1], in test [2], in test [3], in test [4], in test [5] and in test [6] was inactive. Further, the outcome in [7], in [8], in test [10], in test [11], in [12] and in [13] was inactive. The compound was classed as inactive in [14], in test [15], in test [16], in [18] and in test [20]. Also, the AC50 in test [9] was 100 µM (active); in test [17], 46.2 µM (active); in test [19] it was 25.5 µM (active).
